Measured values reported in PubChem BioAssay (NCATS).
Results filed as inconclusive are left out. The source made the active and inactive calls. Unless noted, the call rests on the fitted dose curve; in most records, active means well fitted curve in the direction sought with a large enough effect; inconclusive means small, poorly fitted or top-dose-only effect, or another doubt; inactive means no such curve, though single readings can be large; an effect the other way counts as inactive or inconclusive.

How the values were obtained:
[1] = biological target: ATP-dependent 6-phosphofructokinase (Trypanosoma brucei brucei) (UniProt O15648); test: qHTS Assay to Find Inhibitors of T. brucei phosphofructokinase: hit validation (AID 492961);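 further: luminescence reports ADP formed as PFK phosphorylates fructose-6-phosphate with ATP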
Sequence of ATP-dependent 6-phosphofructokinase (Trypanosoma brucei brucei) (O15648 whole entry, looked up): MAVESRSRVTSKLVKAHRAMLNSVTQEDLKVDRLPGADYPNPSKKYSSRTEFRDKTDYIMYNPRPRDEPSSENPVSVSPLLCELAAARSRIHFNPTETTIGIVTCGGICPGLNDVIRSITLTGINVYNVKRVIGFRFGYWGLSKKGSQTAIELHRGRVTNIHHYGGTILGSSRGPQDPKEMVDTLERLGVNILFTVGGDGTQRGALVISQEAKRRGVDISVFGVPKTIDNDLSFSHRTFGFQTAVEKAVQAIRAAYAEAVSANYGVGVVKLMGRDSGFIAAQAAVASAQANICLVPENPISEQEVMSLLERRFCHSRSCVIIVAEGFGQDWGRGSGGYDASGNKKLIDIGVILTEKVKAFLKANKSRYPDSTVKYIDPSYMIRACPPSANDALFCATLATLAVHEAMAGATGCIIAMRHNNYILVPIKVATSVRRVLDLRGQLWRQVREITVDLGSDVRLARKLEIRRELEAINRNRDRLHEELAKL
In short: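 In this biochemical qHTS validation, titrated compounds were tested against 1.25 nM PFK with 0.1 mM ATP and 0.5 mM F6P. Percent activity came from controls lacking or containing enzyme.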

[2] = biological target: Ubiquitin carboxyl-terminal hydrolase 1 (Homo sapiens) (UniProt O94782); test: Inhibitors of USP1/UAF1: Pilot qHTS (AID 504865);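 further: rhodamine fluorescence freed from ubiquitin-rhodamine substrate followed over time; top concentration of the series differs between compounds; nearly all actives have a fitted effect of over 35% in size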
Sequence of Ubiquitin carboxyl-terminal hydrolase 1 (Homo sapiens) (O94782 whole entry, looked up): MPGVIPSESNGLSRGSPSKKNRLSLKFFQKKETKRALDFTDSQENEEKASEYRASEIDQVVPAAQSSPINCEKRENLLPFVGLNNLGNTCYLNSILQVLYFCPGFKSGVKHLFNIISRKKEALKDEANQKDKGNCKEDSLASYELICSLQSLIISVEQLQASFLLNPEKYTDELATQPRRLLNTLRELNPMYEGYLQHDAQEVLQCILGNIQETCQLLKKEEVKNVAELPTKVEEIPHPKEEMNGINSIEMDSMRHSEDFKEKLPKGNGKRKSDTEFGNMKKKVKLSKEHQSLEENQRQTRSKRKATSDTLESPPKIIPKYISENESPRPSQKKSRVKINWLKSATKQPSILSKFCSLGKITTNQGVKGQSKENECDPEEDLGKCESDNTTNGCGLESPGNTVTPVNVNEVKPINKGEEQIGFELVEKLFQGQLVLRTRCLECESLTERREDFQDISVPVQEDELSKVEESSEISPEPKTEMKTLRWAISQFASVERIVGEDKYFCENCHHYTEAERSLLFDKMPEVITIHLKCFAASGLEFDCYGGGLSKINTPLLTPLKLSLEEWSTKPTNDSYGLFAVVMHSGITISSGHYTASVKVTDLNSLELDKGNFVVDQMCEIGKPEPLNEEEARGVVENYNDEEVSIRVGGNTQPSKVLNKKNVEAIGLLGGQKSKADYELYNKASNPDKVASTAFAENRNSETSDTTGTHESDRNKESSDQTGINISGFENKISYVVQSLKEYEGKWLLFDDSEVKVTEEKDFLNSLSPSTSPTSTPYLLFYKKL
In short: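 Enzyme-free wells gave the negative control, while test wells held 1nM USP1/UAF1 preincubated with compound for 15 min at room temperature. Ub-Rho at 150nM final started the reaction, and fluorescence at 480/540 nm was recorded kinetically.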

[3] = biological target: Luciferin 4-monooxygenase (Photinus pyralis) (UniProt P08659); test: Biochemical firefly luciferase enzyme assay for NPC (AID 624030);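 further: purified P. pyralis luciferase at 10 nM with luciferin and ATP substrate; nearly all actives have a fitted effect of over 70% in size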
Sequence of Luciferin 4-monooxygenase (Photinus pyralis) (P08659 whole entry, looked up): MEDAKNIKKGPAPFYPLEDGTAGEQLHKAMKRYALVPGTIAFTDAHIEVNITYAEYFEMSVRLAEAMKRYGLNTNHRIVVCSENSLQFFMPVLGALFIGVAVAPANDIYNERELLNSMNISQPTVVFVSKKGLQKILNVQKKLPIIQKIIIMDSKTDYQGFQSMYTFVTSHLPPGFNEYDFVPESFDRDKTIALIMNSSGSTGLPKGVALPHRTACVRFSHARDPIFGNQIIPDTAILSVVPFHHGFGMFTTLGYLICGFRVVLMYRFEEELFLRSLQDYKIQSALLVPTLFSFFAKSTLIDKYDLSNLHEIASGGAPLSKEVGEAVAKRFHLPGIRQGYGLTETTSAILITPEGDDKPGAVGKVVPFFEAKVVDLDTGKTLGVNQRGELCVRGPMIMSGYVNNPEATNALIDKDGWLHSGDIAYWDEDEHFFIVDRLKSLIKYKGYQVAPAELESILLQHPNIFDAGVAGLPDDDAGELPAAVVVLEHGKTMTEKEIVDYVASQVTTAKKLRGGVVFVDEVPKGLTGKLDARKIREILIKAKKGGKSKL
In short: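 Direct inhibition of firefly luciferase enzyme (10 nM final, 50 mM Tris Acetate) assessed by luminescence within 5 minutes. Percent activity scaled between DMSO and PTC124 positive control, with concentration-effect curves classified by fit quality and response.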

[4] = S16 Schwann cell viability assay (CellTiter-Glo assay) (AID 624031);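 further: cellular ATP luminescence as a viability measure; nearly all actives have a fitted effect of over 70% in size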
In short: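 This viability control uses native rat S16 Schwann cells grown in DMEM plus 10% FBS. After a 24 h compound treatment at 37 °C, CellTiter-Glo luminescence reports ATP content, scaled against DMSO-treated and cell-free wells.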

[5] = S16 Schwann cell PMP22 intronic element firefly luciferase assay (AID 624032); further: nearly all actives have a fitted effect of over 30% in size
In short: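 Luciferase reporter of PMP22 intronic-element expression in stably transfected S16 rat Schwann cells, read by ONE-Glo luminescence after 24 h compound exposure at 37 C. Activity scaled between DMSO (0%) and positive-control PTC124; concentration-effect curves quality-classified.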

[6] = S16 Schwann cell PMP22 intronic element beta-lactamase assay (AID 624044; calls by dose curve; further: nearly all actives have a fitted effect of over 15% in size)
In short: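 Rat S16 Schwann cells with beta-Lac driven by a PMP22 intronic element, compound-treated 24 h at 37 °C. LiveBLAzer FRET B/G read: 460 nm normalized to potassium clavulanate vs DMSO; 535 nm FRET as viability; concentration-effect curves classified.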

[7] = test system: 3D7; test: qHTS profiling for inhibitors of Plasmodium falciparum proliferation (AID 504749); further: nearly all actives have a fitted effect of over 60% in size; conditions: P. falciparum in erythrocytes, SYBR Green DNA, 72 h; series mostly up to 28.7 µM
In short: (§1)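 Infected RBCs, 0.3% parasitemia/2.5% Hct final; cpd 72 h, 37 C, 5% CO2; lysis buffer with saponin/triton/SYBR Green I, o/n RT dark; FI 485/535; norm. to artemisinin (0.29 uM) and DMSO.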

[8] = test system: AA1029; test: as above; conditions: P. falciparum in erythrocytes, SYBR Green DNA, 72 h; series mostly up to 28.7 µM
In short: as §1

[9] = test system: AS120; test: as above; conditions: P. falciparum in erythrocytes, SYBR Green DNA, 72 h; series mostly up to 28.7 µM
In short: as §1

[10] = test system: ATS189; test: as above; conditions: P. falciparum in erythrocytes, SYBR Green DNA, 72 h; series mostly up to 28.7 µM
In short: as §1

[11] = test system: ATS95; test: as above; conditions: P. falciparum in erythrocytes, SYBR Green DNA, 72 h; series mostly up to 28.7 µM
In short: as §1

[12] = test system: C2A; test: as above; conditions: P. falciparum in erythrocytes, SYBR Green DNA, 72 h; series mostly up to 28.7 µM
In short: as §1

[13] = test system: CP185; test: as above; conditions: P. falciparum in erythrocytes, SYBR Green DNA, 72 h; series mostly up to 28.7 µM
In short: as §1

[14] = test system: CP191; test: as above; conditions: P. falciparum in erythrocytes, SYBR Green DNA, 72 h; series mostly up to 28.7 µM
In short: as §1

[15] = test system: CP192; test: as above; conditions: P. falciparum in erythrocytes, SYBR Green DNA, 72 h; series mostly up to 28.7 µM
In short: as §1

[16] = test system: CP201; test: as above; conditions: P. falciparum in erythrocytes, SYBR Green DNA, 72 h; series mostly up to 28.7 µM
In short: as §1

[17] = test system: CP203; test: as above; conditions: P. falciparum in erythrocytes, SYBR Green DNA, 72 h; series mostly up to 28.7 µM
In short: as §1

[18] = test system: CP211; test: as above; conditions: P. falciparum in erythrocytes, SYBR Green DNA, 72 h; series mostly up to 28.7 µM
In short: as §1

[19] = test system: CP215; test: as above; conditions: P. falciparum in erythrocytes, SYBR Green DNA, 72 h; series mostly up to 28.7 µM
In short: as §1

[20] = test system: CP217; test: as above; conditions: P. falciparum in erythrocytes, SYBR Green DNA, 72 h; series mostly up to 28.7 µM
In short: as §1

[21] = test system: CP237; test: as above; conditions: P. falciparum in erythrocytes, SYBR Green DNA, 72 h; series mostly up to 28.7 µM
In short: as §1

[22] = test system: CP238; test: as above; conditions: P. falciparum in erythrocytes, SYBR Green DNA, 72 h; series mostly up to 28.7 µM
In short: as §1

[23] = test system: CP247; test: as above; conditions: P. falciparum in erythrocytes, SYBR Green DNA, 72 h; series mostly up to 28.7 µM
In short: as §1

[24] = test system: CP250; test: as above; conditions: P. falciparum in erythrocytes, SYBR Green DNA, 72 h; series mostly up to 28.7 µM
In short: as §1

[25] = test system: CP252; test: as above; conditions: P. falciparum in erythrocytes, SYBR Green DNA, 72 h; series mostly up to 28.7 µM
In short: as §1

[26] = test system: CP256; test: as above; conditions: P. falciparum in erythrocytes, SYBR Green DNA, 72 h; series mostly up to 28.7 µM
In short: as §1

[27] = test system: CP260; test: as above; conditions: P. falciparum in erythrocytes, SYBR Green DNA, 72 h; series mostly up to 28.7 µM
In short: as §1

[28] = test system: CP262; test: as above; conditions: P. falciparum in erythrocytes, SYBR Green DNA, 72 h; series mostly up to 28.7 µM
In short: as §1

[29] = test system: CP265; test: as above; conditions: P. falciparum in erythrocytes, SYBR Green DNA, 72 h; series mostly up to 28.7 µM
In short: as §1

[30] = test system: CP266; test: as above; conditions: P. falciparum in erythrocytes, SYBR Green DNA, 72 h; series mostly up to 28.7 µM
In short: as §1

[31] = test system: CP268; test: as above; conditions: P. falciparum in erythrocytes, SYBR Green DNA, 72 h; series mostly up to 28.7 µM
In short: as §1

[32] = test system: CP269; test: as above; conditions: P. falciparum in erythrocytes, SYBR Green DNA, 72 h; series mostly up to 28.7 µM
In short: as §1

[33] = test system: CP286; test: as above; conditions: P. falciparum in erythrocytes, SYBR Green DNA, 72 h; series mostly up to 28.7 µM
In short: as §1

[34] = test system: CP291; test: as above; conditions: P. falciparum in erythrocytes, SYBR Green DNA, 72 h; series mostly up to 28.7 µM
In short: as §1

[35] = test system: CP297; test: as above; conditions: P. falciparum in erythrocytes, SYBR Green DNA, 72 h; series mostly up to 28.7 µM
In short: as §1

[36] = test system: CP305; test: as above; conditions: P. falciparum in erythrocytes, SYBR Green DNA, 72 h; series mostly up to 28.7 µM
In short: as §1

[37] = test system: CP315; test: as above; conditions: P. falciparum in erythrocytes, SYBR Green DNA, 72 h; series mostly up to 28.7 µM
In short: as §1

[38] = test system: CP325; test: as above; conditions: P. falciparum in erythrocytes, SYBR Green DNA, 72 h; series mostly up to 28.7 µM
In short: as §1

[39] = test system: CP329; test: as above; conditions: P. falciparum in erythrocytes, SYBR Green DNA, 72 h; series mostly up to 28.7 µM
In short: as §1

[40] = test system: CP335; test: as above; conditions: P. falciparum in erythrocytes, SYBR Green DNA, 72 h; series mostly up to 28.7 µM
In short: as §1

[41] = test system: DFO2036; test: as above; conditions: P. falciparum in erythrocytes, SYBR Green DNA, 72 h; series mostly up to 28.7 µM
In short: as §1

[42] = test system: DIV30; test: as above; conditions: P. falciparum in erythrocytes, SYBR Green DNA, 72 h; series mostly up to 28.7 µM
In short: as §1

[43] = test system: Dd2; test: as above; conditions: P. falciparum in erythrocytes, SYBR Green DNA, 72 h; series mostly up to 28.7 µM
In short: as §1

[44] = test system: ECU; test: as above; conditions: P. falciparum in erythrocytes, SYBR Green DNA, 72 h; series mostly up to 28.7 µM
In short: as §1

[45] = test system: FAB9; test: as above; conditions: P. falciparum in erythrocytes, SYBR Green DNA, 72 h; series mostly up to 28.7 µM
In short: as §1

[46] = test system: HB3; test: as above; conditions: P. falciparum in erythrocytes, SYBR Green DNA, 72 h; series mostly up to 28.7 µM
In short: as §1

[47] = test system: JCK; test: as above; conditions: P. falciparum in erythrocytes, SYBR Green DNA, 72 h; series mostly up to 28.7 µM
In short: as §1

[48] = test system: N140; test: as above; conditions: P. falciparum in erythrocytes, SYBR Green DNA, 72 h; series mostly up to 28.7 µM
In short: as §1

[49] = test system: P93_24; test: as above; conditions: P. falciparum in erythrocytes, SYBR Green DNA, 72 h; series mostly up to 28.7 µM
In short: as §1

[50] = test system: P94_40; test: as above; conditions: P. falciparum in erythrocytes, SYBR Green DNA, 72 h; series mostly up to 28.7 µM
In short: as §1

[51] = test system: PAD; test: as above; conditions: P. falciparum in erythrocytes, SYBR Green DNA, 72 h; series mostly up to 28.7 µM
In short: as §1

[52] = test system: PC15; test: as above; conditions: P. falciparum in erythrocytes, SYBR Green DNA, 72 h; series mostly up to 28.7 µM
In short: as §1

[53] = test system: PC49; test: as above; conditions: P. falciparum in erythrocytes, SYBR Green DNA, 72 h; series mostly up to 28.7 µM
In short: as §1

[54] = test system: SC27B; test: as above; conditions: P. falciparum in erythrocytes, SYBR Green DNA, 72 h; series mostly up to 28.7 µM
In short: as §1

[55] = test system: TAB109; test: as above; conditions: P. falciparum in erythrocytes, SYBR Green DNA, 72 h; series mostly up to 28.7 µM
In short: as §1

[56] = test system: TAB113; test: as above; conditions: P. falciparum in erythrocytes, SYBR Green DNA, 72 h; series mostly up to 28.7 µM
In short: as §1

[57] = test system: TAB165; test: as above; conditions: P. falciparum in erythrocytes, SYBR Green DNA, 72 h; series mostly up to 28.7 µM
In short: as §1

Measured: Potency

CCN1C[C@]2(COC)[C@H](O)C[C@H](OC)[C@]34C1C([C@H](OC)[C@H]23)[C@]1(OC(C)=O)C2[C@@H](OC(=O)c3ccccc3)C(O)(C[C@H]24)[C@@H](OC)[C@@H]1O
inactive: [1] | [2] | [3] | [4] | [5] | [6] | [7] | [8] | [9] | [10] | [11] | [12] | [13] | [14] | [15] | [16] | [17] | [18] | [19] | [20] | [21] | [22] | [23] | [24] | [25] | [26] | [27] | [28] | [29] | [30] | [31] | [32] | [33] | [34] | [35] | [36] | [37] | [38] | [39] | [40] | [41] | [42] | [43] | [44] | [45] | [46] | [47] | [48] | [49] | [50] | [51] | [52] | [53] | [54] | [55] | [56] | [57]
